High-throughput results (PubChem)
Mtb MbtI inh – MbtI salicylate synthase inhibitors, primary screen, biochemical, fluorescence intensity. P9WFX0. 100,000 compounds, 0.89% hits. inhibition, % (no concentration beside the values). purified MbtI enzyme, fluorescence intensity read-out; in the data active = inhibition mostly above about 56%, no sharp cut-off; inactive = mostly below about 77%
Target sequence (P9WFX0 whole entry, looked up): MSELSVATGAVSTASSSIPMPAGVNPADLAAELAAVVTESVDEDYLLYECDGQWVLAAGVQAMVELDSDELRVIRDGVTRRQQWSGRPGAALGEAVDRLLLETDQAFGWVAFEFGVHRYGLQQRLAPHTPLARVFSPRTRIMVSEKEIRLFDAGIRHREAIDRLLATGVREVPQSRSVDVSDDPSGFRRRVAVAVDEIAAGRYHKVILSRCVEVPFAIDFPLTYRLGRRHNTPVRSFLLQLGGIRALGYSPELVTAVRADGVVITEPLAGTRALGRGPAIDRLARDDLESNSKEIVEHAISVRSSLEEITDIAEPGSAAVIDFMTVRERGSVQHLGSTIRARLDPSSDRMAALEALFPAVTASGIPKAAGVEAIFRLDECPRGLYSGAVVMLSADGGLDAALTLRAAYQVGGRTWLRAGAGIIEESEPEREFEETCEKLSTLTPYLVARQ
Polio RdRp inh – poliovirus RdRp elongation inhibitors, primary screen, biochemical, fluorescence polarization, total intensity. Genome polyprotein (Poliovirus type 1 (strain Mahoney)), P03300. poliovirus polymerase elongation; stronger effect = lower value. % elongation, % (compound at 16.7 µg/mL). 150,000 compounds, 0.66% hits; in the data active = % elongation below about 90%
AID504770 – growth inhibition of E. coli YBA685, primary screen, V. cholerae RctB inhibitors | E. coli YBA685 rctB-dependent plasmid, OD600 growth, 3 h; stronger effect = lower value | z-score (no concentration beside the values) | 130,000 compounds, 0.27% hits; in the data active = z-score below about -2, passing the limit was not always enough
Mtb MenB inh – M. tuberculosis MenB inhibitors, primary screen, biochemical, absorbance; AID 540299, 2011; inhibition, % (concentration not given with the values); MenB enzyme assay, absorbance read-out; 100,000 compounds, 0.43% hits; in the data active = inhibition above about 21%, passing the limit was not always enough
* marks the source's active call; other numbers are inactive results; / = not tested or not shown. Only some compounds are listed: those with a hit (about 1.5% of all), similar ones and a draw of the others.

SMILES | Mtb MbtI inh | Polio RdRp inh | AID504770 | Mtb MenB inh
CCN1CCN(CC2CCCCC2)CC1 | 8.4 | 100.0 | 1.5 | 34.1*
Cc1cc(C(=O)OCC(=O)c2ccc3[nH]c(=O)[nH]c3c2)c2ccccc2n1 | -3.1 | 90.0* | -0.25 | -10.1
S=C(NCCc1ccccc1)NNc1nc2ccccc2o1 | 32.5 | 37.0* | 0.5 | 9.2
O=C(O)/C=C1\OC(=O)c2ccccc21 | -0.6 | 106.0 | -0.35 | -5.7
N#CSc1c(Cl)nc2sccn12 | 64.8* | 85.0* | -4.35* | /
CC1O[C@H](O[C@]2(O[C@H]3CC[C@@]4(C)C(=CC[C@H]5[C@@H]6C[C@H]7[C@H]([C@H](C)[C@H]8CC[C@H](C)CN87)[C@@]6(C)CC[C@@H]54)C3)C[C@@H](O[C@@H]3OC(CO)[C@@H](O)[C@@H](O)C3O)[C@@H](O)C(CO)O2)C(O)[C@@H](O)[C@H]1O (stereo not given in full) | -13.6 | 103.0 | / | -9.7
N#Cc1ccc(-c2cccc(Cl)c2Cl)o1 | 20.6 | 103.0 | -0.65 | -35.8
O=C(N=Nc1c(O)[nH]c2cc3c(cc12)OCCCO3)C1CCCCC1 | 3.2 | 99.0 | -0.75 | -5.3
Cc1cc(Br)ccc1NC(=O)c1sc2nc3n(c(=O)c2c1C)CCCC3 | / | 110.0 | / | /
O=S(=O)(Nc1ccc(Cl)cc1)c1ccc2oc(=S)[nH]c2c1 | 89.9* | 91.0 | 0.75 | -47.5
COC(=O)C(C(=O)OC)C(Nc1ccccc1)c1ccccc1 (stereo not given) | / | 25.0* | -0.1 | 3.2
Nc1cc(C(F)(F)F)ccc1-n1cnc2ccccc21 | 90.1* | 102.0 | 1.05 | /
O=C(CCCn1sc2ccccc2c1=O)NCCC1=CCCCC1 | 94.0* | 102.0 | 0.25 | 3.6
Cc1[nH]c(=S)n(C2CCCCC2)c1C | 35.4 | 101.0 | -0.35 | -15.6
CN1C(=O)C(=Cc2cn(CC(=O)O)c3ccccc23)C(=O)N(C)C1=S | 75.2* | 103.0 | 1.65 | -42.8
Oc1ccc(NC(=S)Nc2ccc(O)cc2)cc1 | -3.8 | 106.0 | -0.1 | -4.0
CC(=O)Nc1nc(-c2ccccc2)[n+](-c2ccccc2)s1 | / | / | -0.55 | /
Clc1nc2ccc3nsnc3c2nc1Cl | 88.1 | 42.0* | -0.05 | 11.1
C=CCn1c(=S)[nH]c2cc(C(=O)O)ccc2c1=O | 13.6 | 104.0 | -0.3 | 0.0
CC(C)c1ccc(C2=CC(=O)C=CC2=O)cc1 | 88.7 | 105.0 | -2.05 | -7.8
CCn1c(=S)[nH]c2ccccc21 | 35.5 | 100.0 | -0.6 | -25.7
CCOC(=O)Cn1c(=N)n(Cc2ccc(C(C)(C)C)cc2)c2ccccc21 | / | 98.0 | / | /
CCOc1ccc(OCCn2ccnc2)cc1 | -22.8 | 99.0 | -1.05 | -8.3
COC(=O)c1cc(N2C(=O)C3C4C=CC(C)(O4)C3C2=O)ccc1Cl (stereo not given) | 81.2* | 104.0 | -0.55 | -6.8
CC(C)CC(C(=O)N1CCCc2ccccc21)N1C(=O)c2ccccc2C1=O (stereo not given) | -7.0 | 106.0 | 0.15 | -12.1
SMILES | Mtb MbtI inh | Polio RdRp inh | AID504770 | Mtb MenB inh
Cc1cc(C)c(S(=O)(=O)N(CCC(C)C)S(=O)(=O)c2ccccc2C#N)c(C)c1 | -3.6 | 98.0 | -4.05* | -5.0
c1ccc(Cn2c3ccccc3n3nc(-c4ccccc4)nc23)cc1 | 5.6 | 103.0 | -0.15 | -25.8
O=C(CS(=O)(=O)Cc1ccccc1)Nc1ccccn1 | 7.4 | 101.0 | -0.1 | 36.3*
Cc1ccc(C)n1-c1cc(Cl)ccc1C(=O)O | 24.8 | 84.0* | 1.1 | -5.7
COc1ccc(C(=O)Nc2ccccc2C(=O)NC(C(=O)NCc2ccco2)C(C)C)cc1 (stereo not given) | -36.2 | 101.0 | 0 | 30.3*
N#Cc1cccc(NC(=O)Nc2cccs2)c1 | 12.6 | 101.0 | -3.15* | 11.5
COc1ccc(Cn2c(=O)c3ccccc3n3c(-c4ccccc4O)nnc23)cc1 | -11.5 | 106.0 | 1.05 | -13.3
CCn1c(COc2cccc(C)c2)nnc1SCC(=O)N1C(C)CCCC1C (stereo not given) | -5.2 | 102.0 | -0.45 | 38.5*
C=CCn1c(C(C)Oc2ccc(Cl)cc2)n[nH]c1=S (stereo not given) | 65.2* | 102.0 | 1.9 | -13.9
CN(C)C(=O)COC(=O)c1cc2ccccc2oc1=O | 40.6 | 103.0 | -0.95 | -23.5
N#Cc1nccnc1S(=O)(=O)c1cccs1 | / | / | -7.85* | /
Cc1cc(=O)oc2cc(OCC(=O)Oc3ccc4c(c3)OCO4)ccc12 | 72.5 | 83.0* | -0.15 | -0.2
c1csc(C2=NC(c3ccncc3)=Nc3ccccc3N2)c1 | / | 101.0 | / | /
CCC1CN(C(=O)NCc2ccc(F)cc2)c2ccccc2O1 (stereo not given) | / | 106.0 | / | /
CN(C)[C@@H]1C(=O)C(C(=O)NCN2CCCC2)=C(O)[C@@]2(O)C(=O)C3=C(O)c4c(O)cccc4[C@@](C)(O)C3CC12 (stereo not given in full) | -10.2 | 96.0 | / | -3.6
O=C(NC1(O)C(=O)c2ccccc2C1=O)c1ccc(C(F)(F)F)cc1 | -1.9 | 9.0* | -0.35 | 0.8
O=C(CC(Sc1ccc(Br)cc1)C(=O)O)c1ccc(Cl)cc1 (stereo not given) | / | 85.0* | -1.05 | 25.8
CSc1ccc(C2CC(=O)N3CN(C)CSC3=C2C#N)cc1 (stereo not given) | 92.3* | 99.0 | 0.75 | -22.3
FC(F)Oc1ccc(NC(=S)NNc2nc3ccccc3[nH]2)cc1 | 95.5 | 44.0* | 0.6 | 0.7
CCc1c(C)sc(NC(=O)C#Cc2ccccc2)c1C#N | -17.2 | 102.0 | -0.1 | -33.0
O=C(O)c1ccc2nc(-c3cc4cccc(O)c4oc3=O)[nH]c2c1 | / | 79.0* | / | /
CCCCCSc1ncnc2c1sc1nc(N3CCOCC3)c3c(c12)CCCC3 | / | 105.0 | / | /
O=C(O)c1c(CN2CCN(c3ccccc3)CC2)c(O)c2ccccc2c1O | 0.5 | 86.0* | 1.55 | -28.1
CSc1nnc(NC(=O)c2ccco2)s1 | / | / | -1.1 | /
CCN(CC)CCNc1nc2c(c(=O)n(C)c(=O)n2C)n1Cc1ccc(F)cc1 | -1.3 | / | 0.1 | /
SMILES | Mtb MbtI inh | Polio RdRp inh | AID504770 | Mtb MenB inh
Cc1ccc(NC(=O)CSc2nc3ccccc3nc2Cc2ccccc2)c(Cl)c1 | / | 98.0 | / | /
CC(=O)OC(OC(C)=O)C12C=CC(O1)C1C(=O)N(c3ccccc3-c3ccccc3)C(=O)C12 (stereo not given) | 90.3* | 98.0 | -0.1 | -10.2
CC(=O)Nc1ccc(N=NN2CCCCC2)cc1 | 23.4 | 104.0 | -2.5* | -29.0
CCOc1ccccc1NC(=O)CCn1c(-c2ccc(OC)cc2)cc(C(C)=O)c1C | / | 111.0 | / | /
COc1ccc(OC)c(-c2nnc3n(Cc4ccc(C)cc4)c(=O)c4ccccc4n23)c1 | / | 64.0* | / | /
O=C(CNc1ccccc1)N/N=C/c1ccccc1Cl | -6.2 | 105.0 | -0.65 | -15.8
Cc1ccc(S(=O)(=O)N(C)C)cc1 | -3.5 | 101.0 | -0.55 | /
O=C(Nc1ccccc1)C(=S)N1CCOCC1 | / | 82.0* | 1.25 | -35.6
CCC(Oc1ccc(F)cc1)C(=O)Nc1c(C(=O)c2ccc(C)cc2)oc2ccccc12 (stereo not given) | / | 110.0 | / | /
CCN(CC)CCNc1nc2c(c(=O)n(C)c(=O)n2C)n1CCc1ccccc1 | 19.1 | 103.0 | 2.25 | 22.7*
CC1CN(C(=S)c2ccccc2)CC(C)O1 (stereo not given) | 67.7* | 96.0 | 0.45 | -11.3
Cc1ccc2cccc(I)c2n1 | 11.8 | 103.0 | -2.5* | -4.8
C=CCn1c(C2CCS(=O)(=O)C2)n[nH]c1=S (stereo not given) | 28.7 | 100.0 | -0.35 | 0.1
Oc1ccc(CN2CCN(c3ccccc3)CC2)c2cccnc12 | -2.4 | 106.0 | 2.35 | -51.0
Cc1nn(-c2ccccc2)c2c1P(=S)(N1CCOCC1)N(C)C(c1ccccc1)=N2 (stereo not given) | 79.7 | 82.0* | -0.5 | -4.8
Nc1cccc2c1C(=O)N(C(=O)/C=C/c1cccc(F)c1)C2=O | 12.1 | 82.0* | 0.3 | -36.4
O=C(N1CCOCC1)N1CCN(c2ccccc2F)CC1 | 2.3 | 102.0 | 0.05 | -14.4
CCOc1ccc(-n2nnc(C(=O)NCCCn3ccnc3)c2C)cc1 | 2.9 | 104.0 | 0.5 | 13.5
